# According to publication PMC7862700, “An all-to-all approach to the identification of sequence-specific readers for epigenetic DNA modifications on cytosine”:
# Key:
# Test in all cases: DAPPL (digital affinity profiling via proximity ligation, sequencing); 10 mM Tris-HCl pH 7.5, 50 mM NaCl, 1 mM DTT, 4% glycerol, room temperature, 30 min; GST-TFs on glutathione beads, 16-mer random dsDNA library, 0.1% formaldehyde crosslink after washing; high values mean tight binding
# FLI1 = target: T1, FLI1 (Homo sapiens, UniProt Q01543 1-452); settings: protein: recombinant; tags: N-terminal GST; dsDNA, one strand shown
# T1 sequence: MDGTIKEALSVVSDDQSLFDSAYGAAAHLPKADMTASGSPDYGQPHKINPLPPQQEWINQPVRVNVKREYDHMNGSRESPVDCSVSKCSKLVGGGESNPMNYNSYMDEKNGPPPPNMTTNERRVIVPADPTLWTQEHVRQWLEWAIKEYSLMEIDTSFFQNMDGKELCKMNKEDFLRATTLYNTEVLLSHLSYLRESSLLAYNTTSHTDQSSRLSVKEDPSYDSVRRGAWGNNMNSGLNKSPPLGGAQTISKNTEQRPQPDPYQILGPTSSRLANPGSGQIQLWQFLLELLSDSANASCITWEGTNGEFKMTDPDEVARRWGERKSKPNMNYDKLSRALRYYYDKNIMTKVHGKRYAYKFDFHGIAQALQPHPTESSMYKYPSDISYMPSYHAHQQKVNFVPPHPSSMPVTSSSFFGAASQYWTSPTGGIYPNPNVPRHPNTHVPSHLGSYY
# Method in brief: (§1)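 Pools were built from human transcription factors expressed in yeast as GST fusions, captured on glutathione beads and DNA-barcoded, along with a tag-only sample. Incubation with 200 nmole of a 16-mer random double-stranded DNA library lasted 30 min at room temperature in Tris/NaCl/DTT/glycerol buffer, and was followed by washing, 0.1% formaldehyde crosslinking, proximity ligation, PCR amplification and Illumina NextSeq500 sequencing. Binding signal is the quotient of each hexamer's read frequency for a factor and its frequency for the tag-only sample.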
# ELK1 = target: T2, ELK1 (Homo sapiens, UniProt P19419 1-428); settings: protein: recombinant; tags: N-terminal GST; dsDNA, one strand shown
# T2 sequence: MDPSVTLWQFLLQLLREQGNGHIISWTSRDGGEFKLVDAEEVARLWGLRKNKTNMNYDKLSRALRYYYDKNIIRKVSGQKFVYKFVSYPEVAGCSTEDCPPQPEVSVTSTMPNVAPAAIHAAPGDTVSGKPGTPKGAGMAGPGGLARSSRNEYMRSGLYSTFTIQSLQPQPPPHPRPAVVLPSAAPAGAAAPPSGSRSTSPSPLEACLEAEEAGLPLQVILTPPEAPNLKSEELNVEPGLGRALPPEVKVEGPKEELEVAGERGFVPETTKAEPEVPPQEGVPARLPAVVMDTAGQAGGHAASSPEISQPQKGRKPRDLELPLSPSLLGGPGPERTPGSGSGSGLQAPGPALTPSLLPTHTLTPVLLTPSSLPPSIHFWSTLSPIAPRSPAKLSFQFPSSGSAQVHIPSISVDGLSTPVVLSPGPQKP
# Method in brief: as §1
# GABPA = target: T3, GABPA (Homo sapiens, UniProt Q06546 1-454); settings: protein: recombinant; tags: N-terminal GST; dsDNA, one strand shown
# T3 sequence: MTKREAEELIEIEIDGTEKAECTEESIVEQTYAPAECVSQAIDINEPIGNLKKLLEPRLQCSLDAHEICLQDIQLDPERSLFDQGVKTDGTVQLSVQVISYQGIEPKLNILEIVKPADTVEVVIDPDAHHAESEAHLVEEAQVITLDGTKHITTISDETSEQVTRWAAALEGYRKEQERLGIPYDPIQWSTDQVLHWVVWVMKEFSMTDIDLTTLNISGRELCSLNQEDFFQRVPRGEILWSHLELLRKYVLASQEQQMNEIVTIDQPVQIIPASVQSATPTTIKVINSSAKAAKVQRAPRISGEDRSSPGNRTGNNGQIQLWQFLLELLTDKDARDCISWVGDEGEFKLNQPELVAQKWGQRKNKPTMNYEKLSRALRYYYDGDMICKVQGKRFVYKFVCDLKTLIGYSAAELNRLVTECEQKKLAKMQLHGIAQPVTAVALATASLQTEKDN
# Method in brief: as §1
# ERG = target: T4, ERG (Homo sapiens, UniProt P11308 1-479); settings: protein: recombinant; tags: N-terminal GST; dsDNA, one strand shown
# T4 sequence: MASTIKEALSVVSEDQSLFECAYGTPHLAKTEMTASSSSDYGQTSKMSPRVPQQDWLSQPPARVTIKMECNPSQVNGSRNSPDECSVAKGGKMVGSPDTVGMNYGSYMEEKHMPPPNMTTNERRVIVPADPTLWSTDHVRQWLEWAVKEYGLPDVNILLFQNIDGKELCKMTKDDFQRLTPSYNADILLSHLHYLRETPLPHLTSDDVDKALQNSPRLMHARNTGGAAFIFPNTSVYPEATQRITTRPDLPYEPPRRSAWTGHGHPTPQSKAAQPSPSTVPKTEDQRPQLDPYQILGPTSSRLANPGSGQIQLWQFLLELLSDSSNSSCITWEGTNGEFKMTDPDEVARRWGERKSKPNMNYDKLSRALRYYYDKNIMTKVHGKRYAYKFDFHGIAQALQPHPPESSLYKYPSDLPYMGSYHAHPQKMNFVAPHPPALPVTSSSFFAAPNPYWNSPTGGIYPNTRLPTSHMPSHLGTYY
# Method in brief: as §1
# ELF1 = ELF1 (Homo sapiens, UniProt P32519 1-619); settings: protein: recombinant; tags: N-terminal GST; dsDNA, one strand shown
# Method in brief: as §1
# EHF = target: T5, EHF (Homo sapiens, UniProt Q9NZC4 1-300); settings: protein: recombinant; tags: N-terminal GST; dsDNA, one strand shown
# T5 sequence: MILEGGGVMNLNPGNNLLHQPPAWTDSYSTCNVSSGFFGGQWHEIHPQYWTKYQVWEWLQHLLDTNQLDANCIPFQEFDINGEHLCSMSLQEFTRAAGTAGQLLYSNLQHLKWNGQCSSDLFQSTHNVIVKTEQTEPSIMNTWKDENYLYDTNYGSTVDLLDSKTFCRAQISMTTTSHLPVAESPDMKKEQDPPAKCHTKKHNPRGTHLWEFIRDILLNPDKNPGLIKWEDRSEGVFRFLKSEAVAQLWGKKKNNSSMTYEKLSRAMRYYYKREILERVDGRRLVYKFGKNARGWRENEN
# Method in brief: as §1
# SPI1 = SPI1 (Homo sapiens, UniProt P17947 1-270); settings: protein: recombinant; tags: N-terminal GST; dsDNA, one strand shown
# Method in brief: as §1
# SPIB = SPIB (Homo sapiens, UniProt Q01892 1-262); settings: protein: recombinant; tags: N-terminal GST; dsDNA, one strand shown
# Method in brief: as §1
# ELK3 = target: T6, ELK3 (Homo sapiens, UniProt P41970 1-407); settings: protein: recombinant; tags: N-terminal GST; dsDNA, one strand shown
# T6 sequence: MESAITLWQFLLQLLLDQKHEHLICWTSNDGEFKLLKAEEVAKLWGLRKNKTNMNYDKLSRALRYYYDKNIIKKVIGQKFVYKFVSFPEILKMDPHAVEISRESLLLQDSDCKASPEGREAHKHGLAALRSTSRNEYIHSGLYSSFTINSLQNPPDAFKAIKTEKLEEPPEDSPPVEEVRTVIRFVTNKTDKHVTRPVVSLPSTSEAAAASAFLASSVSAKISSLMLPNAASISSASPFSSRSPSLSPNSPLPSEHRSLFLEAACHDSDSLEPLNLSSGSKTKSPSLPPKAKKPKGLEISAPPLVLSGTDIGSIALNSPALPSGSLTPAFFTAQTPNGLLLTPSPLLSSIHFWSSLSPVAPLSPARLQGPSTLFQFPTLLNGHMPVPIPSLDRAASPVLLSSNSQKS
# Method in brief: as §1
# FEV = target: T7, FEV (Homo sapiens, UniProt Q99581 1-238); settings: protein: recombinant; tags: N-terminal GST; dsDNA, one strand shown
# T7 sequence: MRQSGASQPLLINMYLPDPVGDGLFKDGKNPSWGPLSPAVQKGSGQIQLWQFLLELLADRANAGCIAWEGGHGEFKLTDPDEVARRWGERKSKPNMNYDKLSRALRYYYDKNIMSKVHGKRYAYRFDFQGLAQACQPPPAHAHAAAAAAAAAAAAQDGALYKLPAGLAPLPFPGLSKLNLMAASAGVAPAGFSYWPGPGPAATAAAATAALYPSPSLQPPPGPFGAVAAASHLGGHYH
# Method in brief: as §1
# ETV5 = ETV5 (Homo sapiens, UniProt P41161 1-510); settings: protein: recombinant; tags: N-terminal GST; dsDNA, one strand shown
# Method in brief: as §1
# HSF1 = HSF1 (Homo sapiens, UniProt Q00613 1-529); settings: protein: recombinant; tags: N-terminal GST; chain copies: 3; dsDNA, one strand shown
# Method in brief: as §1
# SPIC = target: T8, SPIC (Homo sapiens, UniProt Q8N5J4 1-248); settings: protein: recombinant; tags: N-terminal GST; dsDNA, one strand shown
# T8 sequence: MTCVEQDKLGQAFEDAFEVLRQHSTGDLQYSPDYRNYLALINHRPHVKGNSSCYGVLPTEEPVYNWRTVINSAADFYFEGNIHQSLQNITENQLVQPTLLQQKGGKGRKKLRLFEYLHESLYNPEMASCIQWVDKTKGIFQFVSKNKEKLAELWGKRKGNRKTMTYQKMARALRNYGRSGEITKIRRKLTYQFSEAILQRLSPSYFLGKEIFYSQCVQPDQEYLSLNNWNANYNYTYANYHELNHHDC
# Method in brief: as §1
# ELF4 = ELF4 (Homo sapiens, UniProt Q99607 1-663); settings: protein: recombinant; tags: N-terminal GST; dsDNA, one strand shown
# Method in brief: as §1
# ELK4 = target: T9, ELK4 (Homo sapiens, UniProt P28324-2 1-405); settings: protein: recombinant; tags: N-terminal GST; dsDNA, one strand shown
# T9 sequence: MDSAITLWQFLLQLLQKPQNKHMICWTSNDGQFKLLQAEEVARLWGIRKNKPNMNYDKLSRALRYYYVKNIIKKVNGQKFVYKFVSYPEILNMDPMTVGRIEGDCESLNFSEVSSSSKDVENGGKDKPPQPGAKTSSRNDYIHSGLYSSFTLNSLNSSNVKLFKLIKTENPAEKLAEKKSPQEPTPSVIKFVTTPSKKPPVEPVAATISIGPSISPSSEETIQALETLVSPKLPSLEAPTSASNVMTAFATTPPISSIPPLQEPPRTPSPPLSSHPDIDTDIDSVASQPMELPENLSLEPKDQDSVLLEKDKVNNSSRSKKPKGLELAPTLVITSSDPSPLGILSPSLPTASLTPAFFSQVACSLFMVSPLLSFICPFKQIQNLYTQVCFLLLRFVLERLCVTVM
# Method in brief: as §1
# ETV2 = target: T10, ETV2 (Homo sapiens, UniProt O00321 1-342); settings: protein: recombinant; tags: N-terminal GST; dsDNA, one strand shown
# T10 sequence: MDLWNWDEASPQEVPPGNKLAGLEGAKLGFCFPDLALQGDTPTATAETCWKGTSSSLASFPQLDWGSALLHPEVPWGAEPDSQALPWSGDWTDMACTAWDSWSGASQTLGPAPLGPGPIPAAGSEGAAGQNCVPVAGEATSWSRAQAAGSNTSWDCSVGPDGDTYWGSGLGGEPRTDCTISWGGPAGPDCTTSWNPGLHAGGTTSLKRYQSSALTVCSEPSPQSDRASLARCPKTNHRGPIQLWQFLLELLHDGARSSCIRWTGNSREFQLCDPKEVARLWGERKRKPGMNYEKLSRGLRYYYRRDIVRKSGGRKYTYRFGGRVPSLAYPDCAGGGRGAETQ
# Method in brief: as §1
# ELF3 = target: T11, ELF3 (Homo sapiens, UniProt P78545 1-371); settings: protein: recombinant; tags: N-terminal GST; dsDNA, one strand shown
# T11 sequence: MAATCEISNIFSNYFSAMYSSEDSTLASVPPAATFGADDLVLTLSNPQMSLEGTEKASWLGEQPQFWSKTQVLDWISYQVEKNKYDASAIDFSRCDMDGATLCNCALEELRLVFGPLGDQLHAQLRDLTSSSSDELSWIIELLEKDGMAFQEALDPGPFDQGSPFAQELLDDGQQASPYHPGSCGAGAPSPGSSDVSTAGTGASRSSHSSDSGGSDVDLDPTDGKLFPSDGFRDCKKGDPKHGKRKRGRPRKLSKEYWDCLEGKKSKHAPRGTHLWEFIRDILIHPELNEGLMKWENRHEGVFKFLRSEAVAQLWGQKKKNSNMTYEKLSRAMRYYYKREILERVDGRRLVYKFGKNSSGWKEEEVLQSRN
# Method in brief: as §1
# CRX = CRX (Homo sapiens, UniProt O43186 1-299); settings: protein: recombinant; tags: N-terminal GST; dsDNA, one strand shown
# Method in brief: as §1
# ETV1 = ETV1 (Homo sapiens, UniProt P50549 1-477); settings: protein: recombinant; tags: N-terminal GST; dsDNA, one strand shown
# Method in brief: as §1
# CRX, sequence (O43186 whole entry): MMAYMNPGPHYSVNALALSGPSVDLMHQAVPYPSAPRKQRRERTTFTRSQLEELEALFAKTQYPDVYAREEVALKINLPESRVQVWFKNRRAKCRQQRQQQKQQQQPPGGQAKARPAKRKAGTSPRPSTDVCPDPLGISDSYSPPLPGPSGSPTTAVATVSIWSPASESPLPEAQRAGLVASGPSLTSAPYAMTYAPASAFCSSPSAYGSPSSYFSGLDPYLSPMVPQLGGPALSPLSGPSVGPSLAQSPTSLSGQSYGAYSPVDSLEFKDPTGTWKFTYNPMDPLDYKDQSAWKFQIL
# ELF4, sequence (Q99607 whole entry): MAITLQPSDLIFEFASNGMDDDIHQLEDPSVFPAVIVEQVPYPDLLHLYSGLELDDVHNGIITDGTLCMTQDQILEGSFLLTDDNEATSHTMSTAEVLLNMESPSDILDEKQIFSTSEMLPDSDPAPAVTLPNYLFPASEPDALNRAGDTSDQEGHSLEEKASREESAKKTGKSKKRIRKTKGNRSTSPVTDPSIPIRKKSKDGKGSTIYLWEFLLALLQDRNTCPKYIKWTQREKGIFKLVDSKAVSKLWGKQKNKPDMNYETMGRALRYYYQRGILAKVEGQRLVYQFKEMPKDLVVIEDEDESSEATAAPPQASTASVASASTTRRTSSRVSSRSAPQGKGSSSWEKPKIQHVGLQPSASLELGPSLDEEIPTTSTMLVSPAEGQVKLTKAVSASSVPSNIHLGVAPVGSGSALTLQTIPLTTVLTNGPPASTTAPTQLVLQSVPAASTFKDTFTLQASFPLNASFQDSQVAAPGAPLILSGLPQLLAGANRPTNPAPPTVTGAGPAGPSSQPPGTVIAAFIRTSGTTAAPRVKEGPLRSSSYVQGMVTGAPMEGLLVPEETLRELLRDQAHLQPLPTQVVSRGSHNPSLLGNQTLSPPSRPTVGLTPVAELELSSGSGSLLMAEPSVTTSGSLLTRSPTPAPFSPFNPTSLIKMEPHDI
# HSF1, sequence (Q00613 whole entry): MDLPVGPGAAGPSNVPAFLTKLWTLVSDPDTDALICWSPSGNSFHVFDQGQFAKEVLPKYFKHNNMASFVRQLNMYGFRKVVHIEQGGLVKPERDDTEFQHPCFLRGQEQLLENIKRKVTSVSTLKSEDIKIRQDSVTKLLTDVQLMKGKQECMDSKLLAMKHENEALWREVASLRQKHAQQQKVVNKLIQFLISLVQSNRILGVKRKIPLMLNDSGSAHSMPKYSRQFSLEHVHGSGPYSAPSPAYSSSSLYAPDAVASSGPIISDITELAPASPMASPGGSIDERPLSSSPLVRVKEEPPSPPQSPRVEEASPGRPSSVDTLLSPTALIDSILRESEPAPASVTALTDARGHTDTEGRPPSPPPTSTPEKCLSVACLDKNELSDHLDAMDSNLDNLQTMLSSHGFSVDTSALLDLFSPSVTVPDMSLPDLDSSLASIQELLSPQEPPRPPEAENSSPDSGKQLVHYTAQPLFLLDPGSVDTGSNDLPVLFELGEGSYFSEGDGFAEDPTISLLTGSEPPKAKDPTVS
# ETV5, sequence (P41161 whole entry): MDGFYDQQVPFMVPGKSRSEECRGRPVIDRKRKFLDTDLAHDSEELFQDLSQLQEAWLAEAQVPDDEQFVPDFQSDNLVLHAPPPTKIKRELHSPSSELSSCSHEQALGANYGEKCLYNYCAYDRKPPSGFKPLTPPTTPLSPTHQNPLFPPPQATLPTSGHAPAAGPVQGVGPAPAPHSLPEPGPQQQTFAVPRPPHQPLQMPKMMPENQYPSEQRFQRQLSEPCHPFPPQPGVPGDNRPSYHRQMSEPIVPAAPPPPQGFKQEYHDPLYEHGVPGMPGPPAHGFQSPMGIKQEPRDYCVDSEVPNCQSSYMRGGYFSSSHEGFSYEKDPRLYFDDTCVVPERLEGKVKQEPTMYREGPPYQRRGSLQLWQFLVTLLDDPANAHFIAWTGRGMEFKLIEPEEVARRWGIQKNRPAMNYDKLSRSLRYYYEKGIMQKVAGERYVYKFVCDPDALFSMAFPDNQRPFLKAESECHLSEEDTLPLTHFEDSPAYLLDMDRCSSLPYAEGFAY
# ETV1, sequence (P50549 whole entry): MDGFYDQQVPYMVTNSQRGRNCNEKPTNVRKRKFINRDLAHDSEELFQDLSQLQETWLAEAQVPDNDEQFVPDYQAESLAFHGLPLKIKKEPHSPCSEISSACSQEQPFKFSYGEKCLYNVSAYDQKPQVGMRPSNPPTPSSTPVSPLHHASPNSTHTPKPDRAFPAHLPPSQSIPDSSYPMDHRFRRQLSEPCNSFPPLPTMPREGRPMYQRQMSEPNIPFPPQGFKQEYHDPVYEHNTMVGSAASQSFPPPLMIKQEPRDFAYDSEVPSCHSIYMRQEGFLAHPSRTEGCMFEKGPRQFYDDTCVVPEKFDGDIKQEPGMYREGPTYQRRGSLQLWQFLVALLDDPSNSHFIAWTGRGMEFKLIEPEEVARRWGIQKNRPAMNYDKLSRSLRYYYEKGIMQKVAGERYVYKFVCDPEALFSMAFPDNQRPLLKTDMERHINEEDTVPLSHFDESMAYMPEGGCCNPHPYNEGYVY
# SPIB, sequence (Q01892 whole entry): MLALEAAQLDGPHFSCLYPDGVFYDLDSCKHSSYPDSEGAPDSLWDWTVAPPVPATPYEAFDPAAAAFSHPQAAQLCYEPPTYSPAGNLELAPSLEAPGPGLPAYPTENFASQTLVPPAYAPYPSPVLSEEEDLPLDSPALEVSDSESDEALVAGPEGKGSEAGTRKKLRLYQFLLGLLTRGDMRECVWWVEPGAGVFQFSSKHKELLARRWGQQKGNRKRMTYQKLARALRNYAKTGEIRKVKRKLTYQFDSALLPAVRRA
# ELF1, sequence (P32519 whole entry): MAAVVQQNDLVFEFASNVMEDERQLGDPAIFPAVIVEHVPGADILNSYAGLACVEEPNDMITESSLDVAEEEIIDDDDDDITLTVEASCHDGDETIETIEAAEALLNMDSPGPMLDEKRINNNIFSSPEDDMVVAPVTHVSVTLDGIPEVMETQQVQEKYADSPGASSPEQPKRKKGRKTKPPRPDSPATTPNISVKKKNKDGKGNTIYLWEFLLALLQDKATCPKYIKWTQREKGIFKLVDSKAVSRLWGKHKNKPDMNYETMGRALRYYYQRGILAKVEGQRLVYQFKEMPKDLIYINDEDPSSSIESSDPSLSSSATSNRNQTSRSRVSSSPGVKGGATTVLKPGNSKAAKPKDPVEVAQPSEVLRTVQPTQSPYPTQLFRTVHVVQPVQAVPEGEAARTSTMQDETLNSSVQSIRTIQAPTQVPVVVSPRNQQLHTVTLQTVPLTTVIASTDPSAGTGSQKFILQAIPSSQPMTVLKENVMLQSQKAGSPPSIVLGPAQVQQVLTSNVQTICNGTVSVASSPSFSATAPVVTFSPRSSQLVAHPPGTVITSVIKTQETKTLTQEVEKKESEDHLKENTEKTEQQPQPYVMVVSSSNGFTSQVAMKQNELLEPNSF
sequence,measurement,setting,value
GATGAT,binding signal,FLI1,"1.34 fold enrichment (6-mer frequency, TF over GST control)"
same,binding signal,ELK1,"1.37 fold enrichment (6-mer frequency, TF over GST control)"
same,binding signal,GABPA,"1.35 fold enrichment (6-mer frequency, TF over GST control)"
same,binding signal,ERG,"1.33 fold enrichment (6-mer frequency, TF over GST control)"
same,binding signal,ELF1,"1.32 fold enrichment (6-mer frequency, TF over GST control)"
same,binding signal,EHF,"1.44 fold enrichment (6-mer frequency, TF over GST control)"
same,binding signal,SPI1,"1.28 fold enrichment (6-mer frequency, TF over GST control)"
same,binding signal,SPIB,"1.33 fold enrichment (6-mer frequency, TF over GST control)"
same,binding signal,ELK3,"1.34 fold enrichment (6-mer frequency, TF over GST control)"
same,binding signal,FEV,"1.18 fold enrichment (6-mer frequency, TF over GST control)"
same,binding signal,ETV5,"1.31 fold enrichment (6-mer frequency, TF over GST control)"
same,binding signal,HSF1,"1.49 fold enrichment (6-mer frequency, TF over GST control)"
same,binding signal,SPIC,"1.23 fold enrichment (6-mer frequency, TF over GST control)"
same,binding signal,ELF4,"1.32 fold enrichment (6-mer frequency, TF over GST control)"
same,binding signal,ELK4,"1.26 fold enrichment (6-mer frequency, TF over GST control)"
same,binding signal,ETV2,"1.33 fold enrichment (6-mer frequency, TF over GST control)"
same,binding signal,ELF3,"1.33 fold enrichment (6-mer frequency, TF over GST control)"
same,binding signal,CRX,"1.68 fold enrichment (6-mer frequency, TF over GST control)"
same,binding signal,ETV1,"1.27 fold enrichment (6-mer frequency, TF over GST control)"
